Data taken from PubChem BioAssay.
For part of these data: Measured potencies and affinities stand elsewhere. The source made the active and inactive calls. Unless noted, no rule for the calls is given here.

How the values were obtained:
[1] = antimalarial activity against Dd2 strain (AID 2302;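 active = growth inhibition above 50% at the single 2 µM test dose, taken to imply half-maximal potency below 2 µM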;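 also: 0% = DMSO untreated growth and 100% = chloroquine plus artemisinin killed control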); conditions: P. falciparum Dd2 in RBCs, LDH growth readout, 72 h; at 2 µM; stronger effect = higher value
[2] = human hepatoma cell viability loss – ATP luminescence, cytotoxicity control for P. falciparum antimalarial project, primary screen (AID 2303;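 active = inhibition above 50%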;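 also: 0% = DMSO wells and 100% = digitonin-killed cells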); conditions: HepG2 viability, 24-48 h, at 10 µM, stronger effect = higher value
[3] = target: L-lactate dehydrogenase (Plasmodium falciparum (isolate CDC / Honduras)) (UniProt Q27743); experiment: PfLDH activity inhibition – cell lysate, 3D7 strain, counter-screen for P. falciparum growth inhibition project (AID 2304);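 also: 0% = vehicle and 100% = reference inhibitor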; conditions: P. falciparum 3D7 crude extract, LDH APAD/NBT absorbance; at 2 µM; stronger effect = higher value
[4] = inhibition of 3D7 malaria parasite growth – strain 3D7 (AID 2306);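 also: 0% = DMSO wells and 100% = chloroquine plus artemisinin control wells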; conditions: P. falciparum 3D7 erythrocytic growth, LDH absorbance, 72 h; at 2 µM; stronger effect = higher value
[5] = target: Calcium-dependent protein kinase 1 (Plasmodium falciparum (isolate 3D7)) (UniProt P62344); experiment: PfCDPK1 kinase inhibitors, biochemical, TCAMS library (AID 1159585; cut-off not given, nearly all actives have IC50 up to about 0.98 µM;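 also: inhibitors leave more ATP so luminescence rises with inhibition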); conditions: recombinant PfCDPK1, Kinase-Glo ATP depletion luminescence
[6] = target: Plasmodium falciparum protein kinase 6 (PK6, PF3D7_1337100) (UniProt Q8IDW1); experiment: PfPK6 kinase inhibitors, biochemical, TCAMS library (AID 1159586); conditions: recombinant PfPK6, Kinase-Glo ATP depletion luminescence
[7] = target: Protein kinase 7 (PK7), Plasmodium falciparum 3D7 (PF3D7_0213400) (UniProt Q7YTF7); experiment: inhibition of Plasmodium PK7 catalytic activity – biochemical, TCAMS antimalarial set, Kinase-Glo luminescence (AID 1159587); conditions: recombinant PfPK7, Kinase-Glo ATP depletion luminescence
[8] = target: Calcium-dependent protein kinase 4 (Plasmodium falciparum (isolate 3D7)) (UniProt Q8IBS5); experiment: PfCDPK4 kinase inhibitors, biochemical, TCAMS library (AID 1159588; cut-off not given, nearly all actives have IC50 up to about 0.91 µM); conditions: recombinant PfCDPK4, Kinase-Glo ATP depletion luminescence
Chain of Calcium-dependent protein kinase 4 (Plasmodium falciparum (isolate 3D7)) (Q8IBS5 whole entry, looked up): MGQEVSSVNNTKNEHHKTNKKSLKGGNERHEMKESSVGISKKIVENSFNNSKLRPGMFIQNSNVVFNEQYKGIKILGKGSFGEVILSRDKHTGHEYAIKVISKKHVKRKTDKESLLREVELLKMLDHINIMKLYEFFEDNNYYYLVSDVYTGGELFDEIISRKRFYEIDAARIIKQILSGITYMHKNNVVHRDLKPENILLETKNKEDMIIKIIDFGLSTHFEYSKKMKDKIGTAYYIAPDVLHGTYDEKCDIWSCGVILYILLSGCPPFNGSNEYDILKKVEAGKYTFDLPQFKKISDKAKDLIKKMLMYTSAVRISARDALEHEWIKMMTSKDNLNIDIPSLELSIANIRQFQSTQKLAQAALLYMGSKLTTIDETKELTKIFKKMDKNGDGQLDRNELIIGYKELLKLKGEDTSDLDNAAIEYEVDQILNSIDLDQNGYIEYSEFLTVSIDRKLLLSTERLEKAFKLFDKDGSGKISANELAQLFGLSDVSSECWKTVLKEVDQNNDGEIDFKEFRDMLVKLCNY

Chain of Calcium-dependent protein kinase 1 (Plasmodium falciparum (isolate 3D7)) (P62344 whole entry, looked up): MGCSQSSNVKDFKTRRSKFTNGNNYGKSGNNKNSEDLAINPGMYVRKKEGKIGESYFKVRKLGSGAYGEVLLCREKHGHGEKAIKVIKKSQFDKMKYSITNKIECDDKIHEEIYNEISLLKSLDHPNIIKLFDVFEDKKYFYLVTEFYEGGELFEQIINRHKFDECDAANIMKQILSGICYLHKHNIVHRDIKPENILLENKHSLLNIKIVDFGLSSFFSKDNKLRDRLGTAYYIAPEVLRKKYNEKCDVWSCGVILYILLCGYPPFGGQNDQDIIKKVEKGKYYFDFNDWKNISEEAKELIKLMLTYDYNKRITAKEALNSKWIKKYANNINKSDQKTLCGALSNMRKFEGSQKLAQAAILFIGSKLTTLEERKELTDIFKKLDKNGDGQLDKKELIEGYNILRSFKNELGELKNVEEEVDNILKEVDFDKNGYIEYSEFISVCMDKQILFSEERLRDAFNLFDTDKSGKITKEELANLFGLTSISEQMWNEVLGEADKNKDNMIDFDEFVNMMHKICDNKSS
Chain of L-lactate dehydrogenase (Plasmodium falciparum (isolate CDC / Honduras)) (Q27743 whole entry, looked up): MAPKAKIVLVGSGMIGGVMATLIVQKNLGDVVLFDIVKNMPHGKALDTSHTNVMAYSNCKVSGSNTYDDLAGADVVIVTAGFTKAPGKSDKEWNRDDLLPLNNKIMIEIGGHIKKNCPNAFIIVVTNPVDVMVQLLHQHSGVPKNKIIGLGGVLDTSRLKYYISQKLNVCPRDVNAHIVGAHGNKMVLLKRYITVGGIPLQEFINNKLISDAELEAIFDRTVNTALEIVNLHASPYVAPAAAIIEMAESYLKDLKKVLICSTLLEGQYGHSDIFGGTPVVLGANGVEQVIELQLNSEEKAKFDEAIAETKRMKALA
Chain of Protein kinase 7 (PK7), Plasmodium falciparum 3D7 (PF3D7_0213400) (Q7YTF7 1-343): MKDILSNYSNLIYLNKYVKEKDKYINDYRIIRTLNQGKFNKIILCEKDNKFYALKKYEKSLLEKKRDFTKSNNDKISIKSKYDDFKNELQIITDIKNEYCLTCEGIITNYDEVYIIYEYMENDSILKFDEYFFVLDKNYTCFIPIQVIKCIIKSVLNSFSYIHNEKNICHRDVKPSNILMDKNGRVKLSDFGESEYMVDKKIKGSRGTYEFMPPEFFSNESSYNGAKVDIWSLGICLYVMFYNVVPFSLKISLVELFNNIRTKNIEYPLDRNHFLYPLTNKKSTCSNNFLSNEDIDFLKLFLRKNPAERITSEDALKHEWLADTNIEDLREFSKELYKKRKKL
Chain of Plasmodium falciparum protein kinase 6 (PK6, PF3D7_1337100) (Q8IDW1 1-305): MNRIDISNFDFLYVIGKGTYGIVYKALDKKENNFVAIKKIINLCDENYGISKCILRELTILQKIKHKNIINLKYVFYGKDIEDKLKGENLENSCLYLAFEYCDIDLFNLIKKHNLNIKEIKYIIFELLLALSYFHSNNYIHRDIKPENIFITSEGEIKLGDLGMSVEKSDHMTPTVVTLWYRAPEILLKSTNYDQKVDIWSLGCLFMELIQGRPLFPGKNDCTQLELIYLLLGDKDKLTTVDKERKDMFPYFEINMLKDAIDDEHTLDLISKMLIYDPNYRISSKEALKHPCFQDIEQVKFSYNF

O=C(Nc1ccc(F)cc1)NC1CCN(c2ccnc3cc(Cl)ccc23)CC1
inactive: inhibition [2] 10% | inhibition [3] 0% | outcome [5] | outcome [6] | outcome [7] | outcome [8]
active: growth inhibition [1] 57% | growth inhibition [4] 97%

CN(CCC1CCN(C(=O)/C=C/c2ccc(Cl)c(Cl)c2)CC1)C1CCC(c2c[nH]c3ccccc23)CC1 (configuration not stated)
inactive: growth inhibition [1] 9% | inhibition [3] -5% | outcome [5] | outcome [6] | outcome [7] | outcome [8]
active: inhibition [2] 57% | growth inhibition [4] 87%

Cc1nnsc1C(=O)Nc1ccc(-c2cccc(-c3nc4ccc(C(F)(F)F)cc4[nH]3)c2)cc1
active: inhibition [2] 69% | growth inhibition [4] 97%
inactive: growth inhibition [1] 36% | inhibition [3] 2% | outcome [5] | outcome [6] | outcome [7] | outcome [8]

CC(C)CNC(=S)N1CCCN(c2nc3ccc(Cl)cc3s2)CC1
inactive: growth inhibition [1] 11% | inhibition [2] 28% | inhibition [3] -3% | outcome [5] | outcome [6] | outcome [7] | outcome [8]
active: growth inhibition [4] 95%

CCNC(=O)c1cc(S(=O)(=O)N2CCN(c3ccccn3)CC2)cs1
inactive: inhibition [2] 7% | inhibition [3] 1% | outcome [5] | outcome [6] | outcome [7] | outcome [8]
active: growth inhibition [1] 94% | growth inhibition [4] 97%

CCOc1cc(C(=O)NCC2CCN(CC3CCCCC3)CC2)ccc1-c1nc2ccc(Cl)cc2[nH]1
active: growth inhibition [1] 59% | growth inhibition [4] 98%
inactive: inhibition [2] 14% | inhibition [3] -6% | outcome [5] | outcome [6] | outcome [7] | outcome [8]

Cc1ccc(OC2CCN(c3ccc(C(=O)NC4CC4)cn3)CC2)cc1
inactive: inhibition [2] 11% | inhibition [3] 4% | outcome [5] | outcome [6] | outcome [7] | outcome [8]
active: growth inhibition [1] 75% | growth inhibition [4] 87%

CCOC(=O)NC1=NC(C)(C)N(OCCCOc2cc(Cl)c(Cl)cc2Cl)C(N)=N1
active: growth inhibition [1] 94% | inhibition [2] 63% | growth inhibition [4] 97%
inactive: inhibition [3] -2% | outcome [5] | outcome [6] | outcome [7] | outcome [8]

Nc1nc(N)c2cc(C#Cc3ccc(-c4ccccc4)cc3)ccc2n1
inactive: growth inhibition [1] 3% | inhibition [2] 20% | inhibition [3] 0% | outcome [5] | outcome [6] | outcome [7] | outcome [8]
active: growth inhibition [4] 94%

Cc1nccc2c(NC(=O)N[C@@H]3CCN(c4ncc(C(F)(F)F)cc4Br)C3)cccc12
active: growth inhibition [4] 96%
inactive: growth inhibition [1] 27% | inhibition [2] 21% | inhibition [3] -4% | outcome [5] | outcome [6] | outcome [7] | outcome [8]

O=C(CCc1cccnc1)Nc1cccc(-c2ccc(-c3nc4ccc(C(F)(F)F)cc4[nH]3)cc2)c1
inactive: growth inhibition [1] -5% | inhibition [2] 38% | inhibition [3] 3% | outcome [5] | outcome [6] | outcome [7] | outcome [8]
active: growth inhibition [4] 93%

COc1ccc2ncc(F)c(CCN3C[C@H](CNCc4ccc5oc(=O)ccc5c4)[C@H](O)C3)c2n1
inactive: growth inhibition [1] 6% | inhibition [2] 18% | inhibition [3] 3% | outcome [5] | outcome [6] | outcome [7] | outcome [8]
active: growth inhibition [4] 89%

COc1cccc(C(=O)NCCc2cccc(Cl)c2)c1OCc1ccccc1
inactive: growth inhibition [1] -1% | inhibition [2] -1% | inhibition [3] 1% | outcome [5] | outcome [6] | outcome [7] | outcome [8]
active: growth inhibition [4] 85%

CCC(=O)c1cc(C(=O)NCCc2cccc(OC)c2)ccc1OC
active: growth inhibition [4] 83%
inactive: growth inhibition [1] 12% | inhibition [2] -7% | inhibition [3] -2% | outcome [5] | outcome [6] | outcome [7] | outcome [8]

CC(C)(C)OC(=O)NCc1ccc(Nc2nnc(-c3cccc(C(=O)NCCC(c4ccccc4)c4ccccc4)c3)o2)cc1
inactive: inhibition [2] -4% | inhibition [3] -2% | outcome [5] | outcome [6] | outcome [7] | outcome [8]
active: growth inhibition [1] 89% | growth inhibition [4] 100%

O[C@H](c1cc(C(F)(F)F)nc2c(C(F)(F)F)cccc12)[C@@H]1CCCCN1
inactive: inhibition [2] 29% | inhibition [3] 7% | outcome [5] | outcome [6] | outcome [7] | outcome [8]
active: growth inhibition [1] 99% | growth inhibition [4] 99%

O=C(Nc1cc(C(F)(F)F)cc(C(F)(F)F)c1)c1cccc([N+](=O)[O-])c1
active: growth inhibition [4] 93%
inactive: growth inhibition [1] 15% | inhibition [2] 23% | inhibition [3] -2% | outcome [5] | outcome [6] | outcome [7] | outcome [8]

Clc1ccc2c(NN=Cc3ccco3)ccnc2c1
active: growth inhibition [1] 96% | growth inhibition [4] 100%
inactive: inhibition [2] 3% | inhibition [3] -4% | outcome [5] | outcome [6] | outcome [7] | outcome [8]

COc1ccc2nccc(NC(=O)C3CCC(NCc4ccc5c(c4)NC(=O)CS5)CC3)c2c1 (configuration not stated)
active: growth inhibition [4] 94%
inactive: growth inhibition [1] 19% | inhibition [2] 0% | inhibition [3] -4% | outcome [5] | outcome [6] | outcome [7] | outcome [8]

CC(C)[C@H](NC(=O)c1ccc(O)c(-c2ccc(Cl)c(Cl)c2)c1)C(=O)NCCN1CCCCC1
inactive: inhibition [2] -6% | inhibition [3] -4% | outcome [5] | outcome [6] | outcome [7] | outcome [8]
active: growth inhibition [1] 98% | growth inhibition [4] 99%

COc1ccc2nccc(NN=Cc3ccc(N(C)C)cc3)c2c1
active: growth inhibition [1] 95% | growth inhibition [4] 101%
inactive: inhibition [2] 4% | inhibition [3] -6% | outcome [5] | outcome [6] | outcome [7] | outcome [8]

COc1cccc(NC(=O)Nc2cc(C)nc3ccccc23)c1
inactive: growth inhibition [1] 48% | inhibition [2] 2% | inhibition [3] -1% | outcome [5] | outcome [6] | outcome [7] | outcome [8]
active: growth inhibition [4] 100%

COc1cc(CNCCC(C)C)ccc1OCc1cccc(COc2ccc(CNCCC(C)C)cc2OC)c1
active: inhibition [2] 97% | growth inhibition [4] 99%
inactive: growth inhibition [1] 20% | inhibition [3] 6% | outcome [5] | outcome [6] | outcome [7] | outcome [8]

Nc1ccnc(N2CCC(CCOc3ccnc4cc(Cl)ccc34)CC2)c1
inactive: inhibition [2] 34% | inhibition [3] 4% | outcome [5] | outcome [6] | outcome [7] | outcome [8]
active: growth inhibition [1] 99% | growth inhibition [4] 100%

C[C@H](NC(=O)c1c(CN2CCC(N3CCCCC3)CC2)c(-c2ccccc2)nc2cc(O)ccc12)C1CCCCC1
inactive: inhibition [3] 0% | outcome [5] | outcome [6] | outcome [7] | outcome [8]
active: growth inhibition [1] 72% | inhibition [2] 77% | growth inhibition [4] 99%

CC1CCN(CC[C@H]2CCCN2S(=O)(=O)c2cccc(NC(=O)c3ccc(-c4ccc(Cl)cc4)o3)c2)CC1
inactive: inhibition [2] 45% | inhibition [3] 3% | outcome [5] | outcome [6] | outcome [7] | outcome [8]
active: growth inhibition [1] 65% | growth inhibition [4] 101%

O=C(NCc1ccc(C(=O)N2CCC(N3CCCCC3)CC2)cc1)c1cc(-c2cccc(C(F)(F)F)c2)ccc1O
active: growth inhibition [1] 58% | growth inhibition [4] 100%
inactive: inhibition [2] -3% | inhibition [3] 1% | outcome [5] | outcome [6] | outcome [7] | outcome [8]

CC(C)[C@@H](C(=O)NCc1cccc(C(F)(F)F)c1)N1C(=O)CCC1C(=O)Nc1ccc([N+](=O)[O-])cc1 (some centres not stated)
inactive: growth inhibition [1] 2% | inhibition [2] -5% | inhibition [3] -2% | outcome [5] | outcome [6] | outcome [7] | outcome [8]
active: growth inhibition [4] 94%

CN(N=Cc1ccccc1)C(N)=NCCCC#Cc1cccc(CN2CCCC2)c1
active: growth inhibition [4] 89%
inactive: growth inhibition [1] 3% | inhibition [2] 16% | inhibition [3] -2% | outcome [5] | outcome [6] | outcome [7] | outcome [8]

O=C(Nc1ccc(-c2cccc(-c3nc4ccc(F)cc4[nH]3)c2)cc1)c1cnn2cccnc12
inactive: growth inhibition [1] 25% | inhibition [2] 10% | inhibition [3] -1% | outcome [5] | outcome [6] | outcome [7] | outcome [8]
active: growth inhibition [4] 98%

CC(C)(CNCc1cccc(Oc2ccccc2)c1)c1nc(-c2ccc(Cl)c(O)c2)c(-c2ccnc(N)n2)[nH]1
active: growth inhibition [1] 99% | growth inhibition [4] 97%
inactive: inhibition [2] 28% | inhibition [3] 4% | outcome [5] | outcome [6] | outcome [7] | outcome [8]

O=C(NC1CCCCC1)N(Cc1ccccc1-c1ccc(CNCCc2ccccc2)cc1)C1CCN(Cc2ccccc2)CC1
active: growth inhibition [1] 92% | inhibition [2] 96% | growth inhibition [4] 90%
inactive: inhibition [3] -6% | outcome [5] | outcome [6] | outcome [7] | outcome [8]

Cc1c(Oc2ccc(-n3ccnc3)cc2)ncnc1N1CCC2(CC1)CNCc1ccccc12
inactive: inhibition [2] 26% | inhibition [3] -3% | outcome [5] | outcome [6] | outcome [7] | outcome [8]
active: growth inhibition [1] 58% | growth inhibition [4] 95%

O=C(Cn1c(=O)cnc2ccccc21)Nc1cccc(C(=O)Nc2cccc(C(F)(F)F)c2)c1
inactive: inhibition [2] -12% | inhibition [3] 3% | outcome [5] | outcome [6] | outcome [7] | outcome [8]
active: growth inhibition [1] 66% | growth inhibition [4] 90%

COc1ccc2nccc([C@@H](O)CN3CCC(NCCOc4ccccc4C#N)CC3)c2c1
inactive: inhibition [2] 10% | inhibition [3] 2% | outcome [5] | outcome [6] | outcome [7] | outcome [8]
active: growth inhibition [1] 99% | growth inhibition [4] 101%

COc1ccc(-c2cnc3ccc(NCc4ccc(F)cc4)nn23)cc1OC
active: growth inhibition [1] 99% | growth inhibition [4] 97%
inactive: inhibition [2] 35% | inhibition [3] -2% | outcome [5] | outcome [6] | outcome [7] | outcome [8]

Cc1nc(SCC(=O)N2CCCC2=O)c2c(C)c(C)sc2n1
active: growth inhibition [4] 96%
inactive: growth inhibition [1] 0% | inhibition [2] 45% | inhibition [3] 2% | outcome [5] | outcome [6] | outcome [7] | outcome [8]

N#Cc1ccc(N2CCN(Cc3ccc(-c4ccc(-c5nc6ccc(F)cc6[nH]5)s4)cc3)CC2)nc1
active: growth inhibition [1] 78% | growth inhibition [4] 100%
inactive: inhibition [2] 12% | inhibition [3] 3% | outcome [5] | outcome [6] | outcome [7] | outcome [8]

CC(C)(C)NCCN(Cc1ccc(-c2ccc(C(F)(F)F)cc2)cc1)C(=O)Cn1c(CCc2cccc(F)c2F)nc(=O)c2ccccc21
active: growth inhibition [1] 68% | growth inhibition [4] 99%
inactive: inhibition [2] 46% | inhibition [3] -4% | outcome [5] | outcome [6] | outcome [7] | outcome [8]
